Structures are written as SMILES. Activity calls are given as the source filed them.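 How the source made its calls: active means cell event count below 40, meaning activity score above 60 where score is 100 minus count; inactive means the rest.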

The assay can be described thus: LNCaP cell loss by flow event count, confirmation, cytotoxicity control for prostate differentiation activator project, single point (AID 1076).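 Further: counts scatter-gated live cells after medium removal discards detached dead cells.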 The note with it: flow cytometry event count, 4 d, stronger effect = lower value. In general terms: Flow cytometry measures light scatter and fluorescence of single cells or particles in a stream.

Take `COc1ccc(Cc2noc(-c3ccc(C)cc3)n2)cc1`: the cell event count was 70 (inactive) (at 100 µM) and 152 (event count, at 10 µM).

On to `CCOC(=O)c1[nH]c(C)c(C(=O)NC2CCCCCC2)c1C`, for which the cell event count reads like this: (at 100 µM) 63 (inactive); (event count, at 10 µM) 112.

In the case of `CSc1nc2ccc(Nc3nc(N4CCOCC4)nc(N4CCOCC4)n3)cc2s1`, the cell event count was 48 (inactive) (at 100 µM) and 138 (event count, at 10 µM).

For the compound `Cc1cccc(-c2nsc(SCC(=O)Nc3nccs3)n2)c1`, the cell event count runs as follows: (at 100 µM) 144 (inactive); (event count, at 10 µM) 169.

In the case of `O=c1cc(N2CCN(c3ccc(F)cc3)CC2)[nH]c(=O)n1C1CCCCC1`, the cell event count was 173 (inactive) (at 100 µM) and 318 (event count, at 10 µM).

In the case of `O=C(c1ccc(COCC(F)(F)F)o1)N1CCCCCC1`, the cell event count by setting is: (at 100 µM) 118 (inactive); (event count, at 10 µM) 104.

With `COc1ccc(-c2cc(C(F)(F)F)nc(N3CCN(C)CC3)n2)cc1`, the cell event count is, setting by setting: (at 100 µM) 4 (inactive); (event count, at 10 µM) 102.

For the compound `O=C(c1ccccc1)c1ccc(N2CCNCC2)cc1`, the cell event count is, setting by setting: (at 100 µM) 135 (inactive); (event count, at 10 µM) 168.

With `CCOc1ccc(OCC)c(NC(=O)C2CCCN(S(=O)(=O)c3c(C)noc3C)C2)c1` (stereo unspecified), the cell event count (at 100 µM) was 187 (inactive) and the cell event count (event count, at 10 µM) is 260.

Consider `CCN(CC)CC(=O)Nc1ccc(-c2nc3cc(NC(=O)CN(CC)CC)ccc3o2)cc1`, for which the cell event count is 1 (inactive) (at 100 µM) and 140 (event count, at 10 µM).

With `C=CCn1cc(C(=O)N2CCN(C)CC2)c(=O)c2cc(S(=O)(=O)N3CCCC3)ccc21`, the cell event count (at 100 µM) was 168 (inactive) and the cell event count (event count, at 10 µM) is 118.

On to `Cn1c(C(=O)NCCC2=CCCCC2)cc2c(=O)n3ccccc3nc21`, for which the cell event count was 191 (inactive) (at 100 µM) and 132 (event count, at 10 µM).

For the compound `Cc1nc(NCCNC(=O)c2ccco2)c2c(C)c(C)sc2n1`, the cell event count is 83 (inactive) (at 100 µM) and 170 (event count, at 10 µM).

`Cc1ccccc1-c1nc(CN2CCCC(C(=O)NCc3cccnc3)C2)c(C)o1` (stereo unspecified): the cell event count (at 100 µM) was 124 (inactive) and the cell event count (event count, at 10 µM) worked out at 135.

`COC(=O)c1cc2oc3ccccc3c2n1CC(=O)Nc1ccccc1OC`: the cell event count reads like this: (at 100 µM) 169 (inactive); (event count, at 10 µM) 184.

`Cc1ccc2c(c1)c1c(n2CC(O)CNC(CO)(CO)CO)CCCC1` (stereo unspecified): the cell event count (at 100 µM) is 70 (inactive) and the cell event count (event count, at 10 µM) was found to be 392.

In the case of `CCOC(=O)N1CCC(NC(=O)C2CCCN(Cc3nc(-c4cccc(Cl)c4)oc3C)C2)CC1` (stereo unspecified), the cell event count is 33 (inactive) (at 100 µM) and 114 (event count, at 10 µM).

In the case of `CCCS(=O)(=O)N1CCCC(C(=O)NCCCN2CCN(c3ccccc3F)CC2)C1` (stereo unspecified), the cell event count (at 100 µM) is 110 (inactive) and the cell event count (event count, at 10 µM) came to 168.
